From PubChem BioAssay (Tox21)
Inconclusive results are not listed. Active and inactive are the calls of the source. Unless noted, the call rests on the fitted dose curve.

What was measured:
[1] = Nuclear factor erythroid 2-related factor 2/antioxidant responsive element (Nrf2/ARE) small molecule agonists: qHTS cell viability counter screen in human keratinocytes (AID 1919968; active means well fitted curve in the direction sought with a large enough effect in the repeat runs; an effect the other way counts as inactive or inconclusive; further: nearly all actives have a fitted effect of over 55% in size)
How it was run: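 Cytotoxicity was multiplexed with the Nrf2/ARE luciferase assay in the same wells. Stably transfected HaCaT keratinocytes were treated with test compounds for 23 h at 37 C. Cell viability was then measured by CellTiter-Fluor fluorescence.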

[2] = Nuclear factor erythroid 2-related factor 2/antioxidant responsive element (Nrf2/ARE) small molecule agonists: luciferase reporter gene qHTS assay in human keratinocytes (AID 1919969); further: nearly all actives have a fitted effect of over 35% in size
[3] = target: Gonadotropin-releasing hormone receptor (Homo sapiens) (UniProt P30968); assay: Human gonadotropin-releasing hormone receptor (GnRHR) small molecule agonists, calcium flux assay in GnRHR-HEK293 cells (AID 1920063); further: nearly all actives have a fitted effect of over 35% in size
How it was run: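 Agonist activity was measured as intracellular calcium flux in HEK293 cells engineered to stably express human GnRHR. After dye loading for 1 hour at 37 C, compounds in DMSO were added and fluorescence was followed for 3 minutes.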

[4] = target: KiSS-1 receptor (Homo sapiens) (UniProt Q969F8); assay: Human kisspeptin (KISS1R) small molecule agonists, calcium flux assay in KISS1R-HEK293 cells (AID 1920064; active means well fitted curve in the direction sought with a large enough effect in the repeat runs; an effect the other way counts as inactive or inconclusive)
How it was run: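 Agonist activity is monitored as intracellular calcium rise in engineered HEK293 cells carrying human KISS1R. Cells are dye-loaded for 1 h at 37 C before compound addition, and fluorescence is recorded for 3 min.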

[5] = G protein-coupled receptor (GPCR) small molecule agonists, calcium flux assay: HEK293 wild type cell line counter screen (AID 1920065)
How it was run: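 Seed cells, incubate 18 h (37 C, 5% CO2); add calcium dye, 1 h at 37 C; pin-transfer compounds, ATP control or DMSO; read fluorescence 480/540 nm each second for 3 min.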

[6] = p53 small molecule agonists, cell-based qHTS assay with human liver microsomes (AID 1963577)
How it was run: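 Fluorescence of the beta-lactamase reporter in p53RE-bla cells, detected with LiveBLAzer substrate (2 h, room temperature, dark), served as the read-out after 16 h compound exposure at 37 C with human liver microsomes and NADPH, each 0.5 mg/mL final.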

[7] = p53 small molecule agonists, cell-based qHTS assay with rat liver microsomes (AID 1963578)
How it was run: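 Cells carrying a p53 response element–beta-lactamase reporter were plated and rested 5 h, then dosed with compound in DMSO plus rat liver microsomes and NADPH, each at 0.5 mg/mL final. After 16 h at 37 C, LiveBLAzer substrate was added for 2 h.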

[8] = p53 small molecule agonists, cell-based qHTS assay with human liver microsomes: qHTS cell viability counter screen (AID 1963579); further: nearly all actives have a fitted effect of over 45% in size
How it was run: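 Cytotoxicity counter screen: p53RE-bla, 4,000 cells/well; 5 h settle, 37 C/5% CO2; cpd + HLM 0.5 mg/mL + NADPH 0.5 mg/mL (final); 16 h, 37 C; CellTiter-Glo, 30 min RT, luminescence.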

[9] = p53 small molecule agonists, cell-based qHTS assay: qHTS cell viability counter screen (AID 1963581); further: nearly all actives have a fitted effect of over 45% in size
How it was run: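 Viability was counter-screened in parallel with the p53 agonist reporter by measuring intracellular ATP luminescence in the same HCT-116 p53RE-bla wells after 16 h compound treatment at 37 C.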

[10] = p53 small molecule agonists, cell-based qHTS assay (AID 1963582; active means well fitted activation curve with a large enough effect in the signal ratio in the repeat runs, not every such curve was filed as active; the % refers to the signal ratio)
How it was run: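 Cells carrying a p53-responsive bla reporter are treated with test compounds for 16 h at 37 C; beta-lactamase activity is then detected with LiveBLAzer B/G FRET substrate after 2 h at room temperature.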

[11] = target: 5-hydroxytryptamine receptor 2A (Homo sapiens) (UniProt P28223); assay: 5-hydroxytryptamine receptor 2A (HTR2A) small molecule antagonists, cell-based qHTS assay (AID 1963586); further: nearly all actives have a fitted effect of over 45% in size
How it was run: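 CHO cells stably expressing human HTR2A were plated for 18 h at 37 C, then loaded with calcium dye for 1 h. Compounds were preincubated 5 min at room temperature before DOI (4 nM solution) was added. Kinetic fluorescence was read for 3 min.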

[12] = target: 5-hydroxytryptamine receptor 2A (Homo sapiens) (UniProt P28223); assay: 5-hydroxytryptamine receptor 2A (HTR2A) small molecule agonists, cell-based qHTS assay (AID 1963587); further: nearly all actives have a fitted effect of over 30% in size
How it was run: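 HTR2A-CHO cells, plated 18 h at 37 C/5% CO2, dye-loaded 1 h at 37 C; compounds in DMSO added by pin tool (agonist mode). Intracellular calcium flux read as kinetic fluorescence on FDSS over 2 min at 1 s intervals.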

[13] = target: Muscarinic acetylcholine receptor M1 (Homo sapiens) (UniProt P11229); assay: Cholinergic receptor muscarinic 1 (CHRM1) small molecule antagonists, cell-based qHTS assay (AID 1963588); further: nearly all actives have a fitted effect of over 40% in size
How it was run: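 Compounds were tested at 15 concentrations in three independent runs. Dye-loaded CHRM1-CHO cells were exposed 5 min at room temperature before stimulation by acetylcholine added at 50nM. Intracellular calcium was read kinetically on FDSS for 3 min.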

[14] = target: Muscarinic acetylcholine receptor M1 (Homo sapiens) (UniProt P11229); assay: Cholinergic receptor muscarinic 1 (CHRM1) small molecule agonists, cell-based qHTS assay (AID 1963589); further: nearly all actives have a fitted effect of over 35% in size
How it was run: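 Cells were plated and incubated 18 h at 37 C/5% CO2, loaded with calcium dye for 1 h at 37 C, then treated with compounds in DMSO. Fluorescence was recorded kinetically at 1 sec intervals.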

[15] = cAMP Responsive Elements (CRE) small molecule agonists, cell-based qHTS assay (AID 1963590)
How it was run: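 Cells carrying a CRE-driven beta-lactamase reporter (HEK 293T) are seeded, incubated overnight (18 h), and treated with test compounds for 3 h at 37 C; reporter activity is then detected with a FRET substrate after 2 h at room temperature.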

[16] = cAMP Responsive Elements (CRE) small molecule antagonists, cell-based qHTS assay (AID 1963591; active means well fitted inhibition curve with a large enough effect in the signal ratio in the repeat runs, not every such curve was filed as active; the % refers to the signal ratio)
How it was run: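 Cells (CRE-bla HEK 293T, DMEM with 10% dialyzed FBS and 25 mM HEPES) are seeded and incubated 18 h. Compounds are added with NKH477 agonist at 0.25 uM final for 3 h, then FRET substrate for 2 h.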

[17] = target: Beta-2 adrenergic receptor (Homo sapiens) (UniProt P07550); assay: Adrenergic beta2 receptor (ADRB2) small molecule antagonists, cell-based qHTS assay (AID 1963592); further: series mostly up to about 92 µM; nearly all actives have a fitted effect of over 50% in size
How it was run: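 Assay format: CHO-ADRB2 cells, 18-20hr seeding at 37C/5% CO2, then compound plus 1nM isoproterenol agonist mix for 0.5hr RT. Homogeneous time-resolved fluorescence cAMP detection after 1hr, expressed as 665/615 nm ratio.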

[18] = target: Beta-2 adrenergic receptor (Homo sapiens) (UniProt P07550); assay: Adrenergic beta2 receptor (ADRB2) small molecule agonists, cell-based qHTS assay (AID 1963593);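 further: CHO cells stably overexpressing human ADRB2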
How it was run: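 CHO cells stably over-expressing ADRB2 were plated overnight at 37C, then dosed with compounds plus a stimulation mix containing 100uM IBMX and 25uM Ro-20-1724 for 0.5hr at room temperature. cAMP was measured by HTRF competition, 1hr.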

[19] = target: D(2) dopamine receptor (Homo sapiens) (UniProt P14416); assay: Dopamine D2 receptor (DRD2) small molecule agonists, cell-based qHTS assay (AID 1963594); further: nearly all actives have a fitted effect of over 35% in size
How it was run: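 HEK293 cells stably expressing DRD2 were cultured 24 h at 37 C, then given Ro20-1724 (0.1 mM final) and compounds for 10 min at room temperature. NKH477 (200nM) was then added for 30 min. cAMP was read by HTRF.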

[20] = target: D(2) dopamine receptor (Homo sapiens) (UniProt P14416); assay: Dopamine D2 receptor (DRD2) small molecule antagonists, cell-based qHTS assay (AID 1963595; active means well fitted inhibition curve with a large enough effect in the signal ratio in the repeat runs, with a control signal flat; the % refers to the signal ratio)
How it was run: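 DRD2-HEK293; 0.1 mM Ro20-1724; cpd 10 min RT; NKH477 200 nM + quinpirole 12 nM, 30 min RT; HTRF cAMP (cAMP-d2/anti-cAMP cryptate), 665/620 nm ratio after 1 h.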
On the % scale 0 is the no-effect control and ±100 the full control effect.

Gonadotropin-releasing hormone receptor (Homo sapiens), sequence (P30968 whole entry, looked up): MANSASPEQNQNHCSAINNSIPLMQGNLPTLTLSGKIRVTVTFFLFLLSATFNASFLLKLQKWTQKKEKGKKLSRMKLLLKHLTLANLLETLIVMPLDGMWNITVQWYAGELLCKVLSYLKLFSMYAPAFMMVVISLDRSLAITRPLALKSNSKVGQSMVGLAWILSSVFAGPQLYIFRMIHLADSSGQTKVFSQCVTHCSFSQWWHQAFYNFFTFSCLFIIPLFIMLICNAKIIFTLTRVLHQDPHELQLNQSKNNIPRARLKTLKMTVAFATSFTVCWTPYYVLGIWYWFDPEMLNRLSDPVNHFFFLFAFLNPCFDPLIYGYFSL
Muscarinic acetylcholine receptor M1 (Homo sapiens), sequence (P11229 whole entry, looked up): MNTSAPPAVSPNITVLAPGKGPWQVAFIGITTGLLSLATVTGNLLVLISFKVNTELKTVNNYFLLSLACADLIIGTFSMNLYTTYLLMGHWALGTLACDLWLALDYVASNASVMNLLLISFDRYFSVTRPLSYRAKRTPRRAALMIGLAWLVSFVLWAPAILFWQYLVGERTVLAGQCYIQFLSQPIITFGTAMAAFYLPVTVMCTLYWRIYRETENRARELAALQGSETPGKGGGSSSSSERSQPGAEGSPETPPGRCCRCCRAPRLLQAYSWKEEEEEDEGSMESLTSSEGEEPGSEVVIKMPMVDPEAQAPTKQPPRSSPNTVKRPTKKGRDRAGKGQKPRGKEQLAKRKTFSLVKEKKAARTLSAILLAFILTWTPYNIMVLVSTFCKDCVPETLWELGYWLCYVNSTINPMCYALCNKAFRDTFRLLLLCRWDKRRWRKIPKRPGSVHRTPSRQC
KiSS-1 receptor (Homo sapiens), sequence (Q969F8 whole entry, looked up): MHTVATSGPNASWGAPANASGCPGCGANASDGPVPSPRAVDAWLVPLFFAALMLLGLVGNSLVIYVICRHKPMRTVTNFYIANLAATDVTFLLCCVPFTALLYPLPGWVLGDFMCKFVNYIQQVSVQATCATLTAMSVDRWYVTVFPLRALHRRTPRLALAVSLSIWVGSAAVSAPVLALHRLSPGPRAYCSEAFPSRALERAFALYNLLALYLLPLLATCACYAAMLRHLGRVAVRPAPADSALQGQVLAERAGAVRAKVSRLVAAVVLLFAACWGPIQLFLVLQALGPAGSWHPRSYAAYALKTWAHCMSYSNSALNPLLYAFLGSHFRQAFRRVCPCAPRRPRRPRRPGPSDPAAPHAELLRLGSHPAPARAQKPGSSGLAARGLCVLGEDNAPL
D(2) dopamine receptor (Homo sapiens), sequence (P14416 whole entry, looked up): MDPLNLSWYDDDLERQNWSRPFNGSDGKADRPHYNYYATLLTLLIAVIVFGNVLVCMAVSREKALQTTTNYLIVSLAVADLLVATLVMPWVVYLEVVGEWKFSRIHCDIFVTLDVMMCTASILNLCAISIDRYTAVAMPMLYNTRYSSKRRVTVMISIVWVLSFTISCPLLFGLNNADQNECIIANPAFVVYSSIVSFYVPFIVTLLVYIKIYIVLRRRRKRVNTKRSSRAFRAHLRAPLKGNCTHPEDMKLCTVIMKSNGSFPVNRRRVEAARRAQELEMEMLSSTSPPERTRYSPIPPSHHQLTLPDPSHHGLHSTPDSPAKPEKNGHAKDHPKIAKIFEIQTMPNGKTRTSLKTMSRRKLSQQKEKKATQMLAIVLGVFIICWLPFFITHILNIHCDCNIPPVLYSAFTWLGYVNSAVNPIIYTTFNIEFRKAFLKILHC
Beta-2 adrenergic receptor (Homo sapiens), sequence (P07550 whole entry, looked up): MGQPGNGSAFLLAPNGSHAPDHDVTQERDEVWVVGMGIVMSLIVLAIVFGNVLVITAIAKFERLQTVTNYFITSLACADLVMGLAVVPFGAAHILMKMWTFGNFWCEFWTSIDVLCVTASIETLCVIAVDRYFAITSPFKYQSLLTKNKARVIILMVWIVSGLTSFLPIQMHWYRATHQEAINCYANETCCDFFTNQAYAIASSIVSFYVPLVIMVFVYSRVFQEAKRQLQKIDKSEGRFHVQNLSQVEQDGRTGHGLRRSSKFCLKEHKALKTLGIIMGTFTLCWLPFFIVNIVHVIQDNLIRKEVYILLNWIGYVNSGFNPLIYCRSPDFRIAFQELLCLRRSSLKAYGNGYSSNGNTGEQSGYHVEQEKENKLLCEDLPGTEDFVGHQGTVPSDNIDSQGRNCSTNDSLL
5-hydroxytryptamine receptor 2A (Homo sapiens), sequence (P28223 whole entry, looked up): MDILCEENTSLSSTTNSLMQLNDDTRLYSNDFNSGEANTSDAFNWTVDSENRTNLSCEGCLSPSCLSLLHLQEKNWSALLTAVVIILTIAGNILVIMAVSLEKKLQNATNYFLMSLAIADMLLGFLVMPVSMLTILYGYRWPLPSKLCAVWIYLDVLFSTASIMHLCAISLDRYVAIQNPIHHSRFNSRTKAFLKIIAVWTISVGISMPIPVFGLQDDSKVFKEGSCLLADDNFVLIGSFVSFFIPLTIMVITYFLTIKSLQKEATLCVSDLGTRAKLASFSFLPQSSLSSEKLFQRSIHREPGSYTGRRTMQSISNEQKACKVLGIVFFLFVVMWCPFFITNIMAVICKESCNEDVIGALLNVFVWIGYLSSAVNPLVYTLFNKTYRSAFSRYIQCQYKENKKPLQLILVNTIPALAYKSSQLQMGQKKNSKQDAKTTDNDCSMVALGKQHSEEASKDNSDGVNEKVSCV

CCc1occc(=O)c1O
inactive: Potency [1] | Potency [2] | Potency [3] | Potency [4] | Potency [5] | Potency [6] | Potency [7] | Potency [8] | Potency [9] | Potency [10] | Potency [11] | Potency [12] | Potency [13] | Potency [14] | Potency [15] | Potency [16] | Potency [17] | Potency [18] | Potency [19] | Potency [20]

CC(C)CCCCOC(=O)c1ccccc1C(=O)OCCCCC(C)C
inactive: Potency [1] | Potency [2] | Potency [3] | Potency [4] | Potency [5] | Potency [6] | Potency [7] | Potency [8] | Potency [9] | Potency [10] | Potency [11] | Potency [12] | Potency [13] | Potency [14] | Potency [15] | Potency [16] | Potency [17] | Potency [18] | Potency [19] | Potency [20]

CC/C=C\CCOC(=O)CCCCC
inactive: Potency [1] | Potency [2] | Potency [3] | Potency [4] | Potency [5] | Potency [6] | Potency [7] | Potency [8] | Potency [9] | Potency [10] | Potency [11] | Potency [12] | Potency [13] | Potency [14] | Potency [16] | Potency [17] | Potency [19] | Potency [20]

COc1cc(/C=C/C(=O)O[C@H]2CC[C@]34C[C@]35CC[C@]3(C)[C@@H]([C@H](C)CCC=C(C)C)CC[C@@]3(C)[C@@H]5CC[C@H]4C2(C)C)ccc1O
inactive: Potency [1] | Potency [2] | Potency [3] | Potency [4] | Potency [5] | Potency [6] | Potency [7] | Potency [8] | Potency [9] | Potency [10] | Potency [11] | Potency [12] | Potency [13] | Potency [14] | Potency [15] | Potency [16] | Potency [17] | Potency [19] | Potency [20]

CCC(=O)Nc1cccc(N)c1
inactive: Potency [1] | Potency [2] | Potency [3] | Potency [4] | Potency [5] | Potency [6] | Potency [7] | Potency [8] | Potency [9] | Potency [10] | Potency [11] | Potency [12] | Potency [13] | Potency [14] | Potency [15] | Potency [16] | Potency [17] | Potency [20]

CO[Si](OC)(OC)c1ccccc1
inactive: Potency [1] | Potency [2] | Potency [3] | Potency [4] | Potency [5] | Potency [6] | Potency [7] | Potency [8] | Potency [9] | Potency [10] | Potency [11] | Potency [12] | Potency [13] | Potency [15] | Potency [16] | Potency [17] | Potency [18] | Potency [19] | Potency [20]

CCn1cc(C(=O)O)c(=O)c2cc3c(cc21)OCO3
inactive: Potency [1] | activity, positive = activation [2] -1.35% [at 19 µM] | Potency [3] | Potency [4] | Potency [5] | Potency [6] | Potency [7] | Potency [8] | Potency [9] | Potency [10] | Potency [11] | Potency [12] | Potency [13] | activity change, negative = inhibition [16] -7.86% [at 18.9 µM] | Potency [17] | Potency [18] | Potency [19] | Potency [20]
